Measured values published in PubChem BioAssay AID651551 (Sanford-Burnham Center for Chemical Genomics, 2012).

Assay: GAPDH versus PEG-3 reporter suppression – cell-based, luminescence, counter-screen for PEG-3 promoter inhibitor project, SAR follow-up (AID 651551)
Conditions: HeLa PEG-Prom / GAPDH luciferase reporter, 6 or 24 h, run 1, 24 h; at 99 µM (top of the series)

Row | SMILES | inhibition % (higher = more inhibition)
1 | Cc1ccc(Cl)cc1Nc1nc(-c2sc(NC(=O)c3ccco3)nc2C)cs1 | 78%
2 | CCCn1nc(C(=O)Nc2nc3ccccc3s2)c2ccccc2c1=O | 37.5%
3 | Cc1nc(NC(=O)c2ccccc2)sc1-c1csc(Nc2cccc(Cl)c2C)n1 | 43.1%
4 | O=C(Nc1nccs1)c1nn(-c2ccccc2)c(=O)c2ccccc12 | 38.3%
5 | CCn1nc(C(=O)Nc2nc(-c3ccccn3)cs2)c2ccccc2c1=O | 32.8%
6 | COc1ccc(-n2nc(C(=O)NCC(=O)Nc3ccc(OC)c(OC)c3)c3ccccc3c2=O)cc1 | 84.2%
7 | Cc1nc(NC(=O)c2ccccc2)sc1-c1csc(Nc2ccccc2)n1 | 92%
8 | Cc1cc(NC(=O)c2ccccc2C)n(-c2nc3ccccc3[nH]2)n1 | 57.6%
9 | Cc1cc(NC(=O)c2cccc(C)c2C)n(-c2nc3ccccc3[nH]2)n1 | 27.5%
10 | COc1ccc(-n2nc(C(=O)NCC(=O)Nc3cc(OC)c(OC)c(OC)c3)c3ccccc3c2=O)cc1OC | 69.6%
11 | CCn1cc(C(=O)NCc2ccco2)c(=O)c2cc(S(=O)(=O)N3CCCC3)ccc21 | 56.3%
12 | O=C(Nc1nc2ccccc2s1)c1nn(-c2ccccc2)c(=O)c2ccccc12 | 40.7%
13 | Cc1cc(NC(=O)c2ccccc2C(F)(F)F)n(-c2nc3ccccc3[nH]2)n1 | 97.3%
14 | COc1ccc(-n2nc(C(=O)NCC(=O)Nc3cccc(OC)c3)c3ccccc3c2=O)cc1 | 28.1%
15 | O=C(Nc1nc(-c2ccccc2)cs1)c1nn(-c2ccccc2)c(=O)c2ccccc12 | 23.5%
16 | COCCCNC(=O)c1ccc(Cn2c(=O)c3ccccc3n(Cc3ccccc3C#N)c2=O)cc1 | 73.3%
17 | CCCn1nc(C(=O)Nc2nc(-c3ccccn3)cs2)c2ccccc2c1=O | 73.2%
18 | CCCn1nc(C(=O)Nc2nc(-c3ccncc3)cs2)c2ccccc2c1=O | 88.9%
19 | COc1ccccc1Nc1nc(-c2sc(NC(=O)c3ccco3)nc2C)cs1 | 68.4%
20 | Cc1cc(NC(=O)c2ccccc2)n(-c2nc3ccccc3[nH]2)n1 | 14.1%
21 | Cc1nc(NC(=O)c2ccccc2)sc1-c1csc(Nc2ccccc2Cl)n1 | 22.6%
22 | Cc1cc(NC(=O)c2ccccc2)n(-c2nc3ccccc3n2C)n1 | 6.34%
23 | COc1ccc(Cl)cc1Nc1nc(-c2sc(NC(=O)c3ccccc3)nc2C)cs1 | 74.9%
